Reference: PubChem BioAssay (EPA / NIEHS)
“And” between values parts separate entries of the source, which are not always exact repeats. Equal values may be shown once. The source made the active and inactive calls. How the source made its calls: active means hit-call score of the fitted dose curve at least 0.9, where 1 is the maximum; inactive means score below 0.9.

read-out: Monocyte Chemoattractant Protein-1 (MCP1), CCL2 (gene 6347); test: BSK_SAg_MCP1: BioMAP Diversity Plus: SAg Assay for Monocyte Chemoattractant Protein-1 (MCP1) Biomarker Activity (AID 2283090); settings: primary human HUVEC with PBMC; actives raise or lower the signal
Procedure, shortened: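 Values derive from bidirectional fitting of ELISA-measured MCP1 against DMSO controls. Readings were taken 24 h after dosing human vascular endothelial cells co-cultured with peripheral blood mononuclear cells under superantigen stimulation.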

Question: For Oc1c(Cl)cc(Cl)cc1Sc1cc(Cl)cc(Cl)c1O, which AC50 is on record?
Answer: 8.87 µM (active) and 5.21 µM (active)

Question: O=P(O)(O)CCC(F)(F)C(F)(F)C(F)(F)C(F)(F)C(F)(F)C(F)(F)F was tested. Which outcome did it give?
Answer: inactive

Question: How did the outcome turn out when O=P(O)(O)CCC(F)(F)C(F)(F)C(F)(F)C(F)(F)C(F)(F)C(F)(F)C(F)(F)C(F)(F)F was run?
Answer: inactive
